Bim-Mcl-1 = inhibitors of Bim peptide binding to Mcl-1, primary screen, biochemical, bead-based flow cytometry, multiplex; Induced myeloid leukemia cell differentiation protein Mcl-1 (Homo sapiens), Q07820; Bim peptide-Mcl-1 binding; inhibition, % at 10 µM; 190,000 tested, 0.1% active; AID 1009, 2008; in the data active means inhibition above about 40%;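 further: 0% = no compound tracer wells and 100% = peptide blocker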
Mcl1 Noxa PPI = Mcl-1/Noxa binding inhibitors, primary screen, biochemical, TR-FRET, 1536-well; TR-FRET Mcl-1/Noxa peptide binding, 2 h; inhibition, % at 21.7 µM; 220,000 tested, 1.5% active;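 active means compounds that cut the protein-peptide binding signal by more than 50% relative to plate controls in a single-dose test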;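 further: His-tagged Mcl-1 with rhodamine Noxa BH3 peptide and terbium anti-His antibody; 0% = Mcl-1 plus Noxa peptide wells and 100% = peptide-only wells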
eIF4E-4G inh = eIF4E–eIF4G protein interaction inhibitors, primary screen, biochemical, uHTS, TR-FRET, eIF4GI fragment; TR-FRET eIF4E-eIF4GI(517-606) binding, 2 h; inhibition, % at 21.7 µM; 220,000 tested, 0.37% active; AID 782, 2007;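 further: 0% = full FRET control wells and 100% = background wells lacking eIF4GI fragment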
Target sequence (P63073 whole entry, looked up, the tested form may be a part): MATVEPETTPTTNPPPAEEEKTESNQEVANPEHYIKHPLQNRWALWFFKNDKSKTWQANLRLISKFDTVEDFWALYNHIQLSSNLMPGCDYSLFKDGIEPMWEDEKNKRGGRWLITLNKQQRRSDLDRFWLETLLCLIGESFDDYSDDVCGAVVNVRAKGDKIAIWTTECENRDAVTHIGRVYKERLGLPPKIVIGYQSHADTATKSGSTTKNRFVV
Target sequence (Q04637 whole entry, looked up, the tested form may be a part): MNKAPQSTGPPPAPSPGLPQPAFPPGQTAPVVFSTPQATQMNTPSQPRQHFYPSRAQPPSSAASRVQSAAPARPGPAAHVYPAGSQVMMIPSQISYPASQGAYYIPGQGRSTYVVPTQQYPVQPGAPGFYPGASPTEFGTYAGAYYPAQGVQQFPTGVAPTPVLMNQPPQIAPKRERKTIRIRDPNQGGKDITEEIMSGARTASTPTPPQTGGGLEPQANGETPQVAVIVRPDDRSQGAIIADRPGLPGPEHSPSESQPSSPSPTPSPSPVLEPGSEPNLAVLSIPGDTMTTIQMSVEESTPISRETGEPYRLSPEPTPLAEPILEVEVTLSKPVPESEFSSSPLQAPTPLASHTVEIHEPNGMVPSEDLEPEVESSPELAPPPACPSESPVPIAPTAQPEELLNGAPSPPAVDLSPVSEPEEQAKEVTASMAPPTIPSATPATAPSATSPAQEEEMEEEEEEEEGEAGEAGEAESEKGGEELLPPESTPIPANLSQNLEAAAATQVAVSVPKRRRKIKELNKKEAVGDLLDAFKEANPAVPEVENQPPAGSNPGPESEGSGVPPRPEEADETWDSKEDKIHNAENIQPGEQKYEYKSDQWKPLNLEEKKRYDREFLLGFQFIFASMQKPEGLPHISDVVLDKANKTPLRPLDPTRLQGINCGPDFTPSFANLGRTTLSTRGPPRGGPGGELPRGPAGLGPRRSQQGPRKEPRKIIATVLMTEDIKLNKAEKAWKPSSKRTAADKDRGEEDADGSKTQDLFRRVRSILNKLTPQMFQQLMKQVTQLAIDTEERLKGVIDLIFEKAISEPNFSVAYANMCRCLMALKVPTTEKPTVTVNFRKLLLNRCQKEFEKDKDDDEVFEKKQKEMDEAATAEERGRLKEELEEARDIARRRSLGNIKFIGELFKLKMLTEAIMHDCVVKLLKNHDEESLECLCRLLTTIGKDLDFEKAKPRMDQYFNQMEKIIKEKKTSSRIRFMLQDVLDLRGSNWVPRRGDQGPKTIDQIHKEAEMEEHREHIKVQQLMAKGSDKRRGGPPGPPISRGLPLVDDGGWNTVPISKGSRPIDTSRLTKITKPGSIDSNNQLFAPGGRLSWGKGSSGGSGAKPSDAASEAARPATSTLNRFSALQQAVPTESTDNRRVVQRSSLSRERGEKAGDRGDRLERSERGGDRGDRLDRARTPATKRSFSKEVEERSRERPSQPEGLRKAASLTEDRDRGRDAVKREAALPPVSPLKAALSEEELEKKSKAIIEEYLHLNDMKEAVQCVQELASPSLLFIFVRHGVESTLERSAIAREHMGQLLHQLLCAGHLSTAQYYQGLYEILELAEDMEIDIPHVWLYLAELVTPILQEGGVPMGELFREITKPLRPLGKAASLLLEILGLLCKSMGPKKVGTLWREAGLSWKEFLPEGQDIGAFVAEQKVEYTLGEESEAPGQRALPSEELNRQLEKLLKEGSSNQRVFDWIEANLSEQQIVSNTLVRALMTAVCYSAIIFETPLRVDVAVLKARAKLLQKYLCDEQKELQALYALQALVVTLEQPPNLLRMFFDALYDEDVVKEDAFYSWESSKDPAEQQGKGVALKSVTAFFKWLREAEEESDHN
14-3-3 Bad PPI = inhibitors of 14-3-3 zeta/Bad binding, primary screen, biochemical, TR-FRET, bovine 14-3-3 zeta; TR-FRET 14-3-3zeta/Dy647-pBad peptide displacement, 1 h; 220,000 tested, 0.71% active; 14-3-3 protein zeta/delta (Bos taurus), P63103; inhibition, % at 21.7 µM;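 active means inhibition above about 70%, limit read from the data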;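 further: 0% = full 14-3-3 plus peptide FRET controls and 100% = background without 14-3-3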
NCF1 inh = p47phox/p22phox peptide binding inhibitors, primary screen, biochemical, uHTS, NADPH oxidase regulatory subunit | Neutrophil cytosol factor 1 (Homo sapiens), P14598 | fluorescence polarization, 2 h | inhibition, % at 24.7 µM | 220,000 tested, 0.53% active | AID 1274, 2008;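 further: 0% = p47phox with labelled peptide and 100% = labelled peptide alone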
Mcl1 Bid PPI = Mcl-1/Bid binding inhibitors, primary screen, biochemical, TR-FRET, 1536-well; TR-FRET Mcl-1/Bid-Dy647 peptide binding; inhibition, % at 21.7 µM; 220,000 tested, 0.97% active;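 active means compounds that cut the binding signal by more than half at the single screening dose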;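 further: His-tagged Mcl-1 with europium anti-His antibody binding Bid BH3 peptide; 0% = Mcl-1 plus peptide wells and 100% = peptide-only wells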
* hit, by the source's call; x = no result given; [ ] = remark or other dose. This is a sample that favours compounds with a hit; in the whole collection about 3.4% have one here.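 How the source made its calls, unless noted: active means inhibition above about 30% (limit read from the data); inactive means the rest.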

SMILES | Bim-Mcl-1 | Mcl1 Noxa PPI | eIF4E-4G inh | 14-3-3 Bad PPI | NCF1 inh | Mcl1 Bid PPI
O=C(CN1C(=O)S/C(=C\c2ccc(Cl)cc2)C1=O)NNC(=O)c1ccccc1O | -6.0 | 65.2* | 32.6* | 76.7*[fluorescence artefact?] | 48.8* | 82.2*
CCCSc1nc2c3c(sc2c(=O)[nH]1)CC(C)(CC)OC3 (stereo not given) | 1.0 | -2.5 | 2.6 | 0.5 | -22.5 | -14.3
CC1=NN(c2ccccc2)C(=O)/C1=C\c1cn(-c2ccccc2)nc1C | -6.0 | -0.9 | -0.6 | -3.6 | -9.5 | 68.2*
Cc1nc(=O)c(-c2ccccc2)c(C)n1CCO | -5.0 | -2.3 | 3.2 | 14.2 | -9.6 | -6.9
Cc1[nH]n(-c2ncc(-c3ccccc3)s2)c(=O)c1C(c1ccc(Br)cc1)C(C#N)C#N (stereo not given) | -6.0 | 77.9* | 5.0 | -24.8 | -29.3 | 28.4
CSc1ccc(CCNC(=O)CSc2ccsc2[N+](=O)[O-])cc1 | -1.0 | 8.5 | -13.6 | -5.9 | -45.8 | -37.2
CC1CN(C2CCN(S(=O)(=O)Cc3ccccc3)CC2)CC(C)O1 (stereo not given) | 0.0 | 13.5 | -0.8 | 66.6 | -8.9 | 50.9*
O=C(NC1CC1)C1=C[C@@H](C2CCCCC2)C[C@@H](OCc2ccc(CO)cc2)O1 | -1.0 | -26.5 | 0.0 | -0.3 | x | -11.8
Cc1cccc(NC2=C/C(=N/S(=O)(=O)c3cccs3)c3ccccc3C2=O)c1 | 0.0 | 3.5 | -3.4 | -0.9 | 14.6 | -47.6
CN1CCN(CC(O)COc2ccc(C34CC5CC(CC(C5)C3)C4)cc2)CC1 (stereo not given) | 0.0 | 20.6 | -18.2 | -133.4 | 72.7* | 9.8
CCCn1nnnc1SCC(=O)N1CCN(C(=O)c2ccco2)CC1 | -2.0 | -1.3 | -3.3 | -6.8 | -19.3 | -14.9
COc1ccc(-c2nn(CCC(=O)O)cc2/C=C2\SC(N)=NC2=O)cc1 | -2.0 | 67.0* | 2.0 | -14.1 | -71.2 | -34.7
Oc1cccc2cc3cccc(O)c3c(O)c12 | 1.0 | 97.3* | 5.7 | -13.1 | 20.8 | -6.4
O=C(COC(=O)c1cnccn1)Nc1ccc2c(c1)OCO2 | 0.0 | 62.2* | -10.3 | -5.3 | 4.1 | -1.0
Cc1cc(=O)oc2cc(NC(=O)CC3(CC(=O)O)CCCC3)ccc12 | x | 11.2 | 0.7 | 3.6 | -0.9 | 8.9
O=C1c2cccnc2C(Nc2ccc(Cl)cc2)N1Cc1cccs1 (stereo not given) | 0.0 | 5.2 | 2.8 | -5.1 | -9.1 | 3.1
COC(=O)c1ccccc1S(=O)(=O)N1CCn2cccc2C1C (stereo not given) | 6.0 | 21.6 | -3.4 | 5.0 | -6.6 | 69.3*
CC(C)(Oc1ccc(Cl)cc1)C(=O)OCC(=O)Nc1ncc(Cl)cc1Cl | -3.0 | 9.6 | -2.6 | 87.9* | -21.0 | 6.9
CN(C(=O)COc1ccc(S(=O)(=O)N2CCOCC2)cc1[N+](=O)[O-])C1CCS(=O)(=O)C1 (stereo not given) | x | 0.2 | -0.7 | -4.4 | 6.2 | -31.1
CC(C)NOC(=O)c1ccc(Cl)cc1 | 0.0 | -0.7 | 2.5 | -13.7 | -8.2 | -5.1
CCCCN(C(=O)CSc1nnc(-c2ccc(OC)cc2)n1CC)c1c(N)n(Cc2ccccc2)c(=O)[nH]c1=O | -3.0 | 60.4* | -2.1 | -18.9 | -2.1 | -39.4
Cc1nc(=O)c(-c2ccccc2)c(C)n1CCCO | 0.0 | -6.5 | -2.6 | 90.0* | -9.3 | -17.3
CCOc1ccc(C2C(C(=O)/C=C/c3ccco3)=C(O)C(=O)N2CCN2CCOCC2)cc1OC (stereo not given) | 2.0 | 11.1 | -1.7 | -18.2 | -25.3 | -30.3
Cn1cc(CN2CCC(CO)CC2)c(-c2ccc(Oc3ccccc3)cc2)n1 | 2.0 | 10.8 | 0.1 | -4.3 | 0.7 | -47.6
Cc1ccccc1NC(=O)c1c(C)[nH]c(=S)c(C#N)c1-c1ccc(Cl)cc1 | x | -44.8 | -2.4 | -7.5 | -10.0 | 71.3*
SMILES | Bim-Mcl-1 | Mcl1 Noxa PPI | eIF4E-4G inh | 14-3-3 Bad PPI | NCF1 inh | Mcl1 Bid PPI
CC(=O)OCCNc1cc(Sc2nc3ccccc3[nH]2)c2nonc2c1[N+](=O)[O-] | -6.0 | 61.0* | 9.2 | 3.4 | -2.6 | -106.3
O=C1N=c2ccccc2=C1c1[nH]c(=S)[nH]c1O | -4.0 | 65.5* | 5.6 | 7.4 | 13.9 | -24.0
C/C=C/c1ccc(OCCOc2cc(C=O)ccc2OC)c(OC)c1 | -4.0 | 5.7 | 7.7 | 7.5 | -11.0 | -55.7
Cc1ccc(S(=O)(=O)N2CCN(Cc3ccsc3)CC2)cc1 | 0.0 | -6.2 | -4.3 | -9.5 | -9.1 | 0.8
O=C(CSc1nc2ccccc2n1Cc1ccccc1)N/N=C/c1ccco1 | 0.0 | 9.8 | 2.5 | 4.0 | -11.7 | 23.3
CC(C)CC(c1nnnn1Cc1ccccc1)N1CCN(C(=O)c2ccco2)CC1 (stereo not given) | 0.0 | 29.7 | 2.1 | 85.6* | -7.9 | 10.5
Nc1nc(NC(=O)c2ccccc2)nn1-c1ccccc1 | 0.0 | 9.6 | 4.0 | 7.3 | -3.9 | -4.9
CCOc1ccc(C(=O)Nc2cc(NC(=O)c3ccc(OCC)c(Cl)c3)cc(C(=O)O)c2)cc1Cl | -2.0 | 83.5* | 11.7 | 25.6 | -46.7 | 5.0
O=C(NC1CC1)c1cc(Cl)ccc1[N+](=O)[O-] | -2.0 | 71.3* | -0.2 | 16.5 | -7.5 | -121.0
COc1cccc(N(C(=O)Cn2nnc(-c3cccs3)n2)C(C(=O)NC2CCCCC2)c2ccncc2)c1 (stereo not given) | 0.0 | -31.1 | -15.0 | 14.2 | 46.0* | 33.3
COc1ccc(NS(=O)(=O)c2cc(NC(=O)Cn3cnc4c3c(=O)n(C)c(=O)n4C)ccc2C)cc1 | 2.0 | 24.4 | 2.8 | 4.7 | -2.0 | -21.5
Cc1ccccc1NC(=O)CSc1n[nH]c(-c2ccco2)n1 | -1.0 | 3.3 | -3.5 | 1.3 | 0.1 | -30.1
Cc1ccc(C=C2C(=O)c3ccccc3C2=O)o1 | -4.0 | 22.9 | 4.3 | -0.6 | -25.4 | 4.4
COc1ccc(NC2c3ccccc3C(=O)N2Cc2ccccc2Cl)cc1OC (stereo not given) | x | 22.7 | 4.1 | -1.0 | 2.5 | -89.0
O=C(Nc1ccc(Br)cc1)c1ccc(N2C(=O)C3CC=CCC3C2=O)cc1 (stereo not given) | 0.0 | 58.5* | -2.2 | -0.3 | 1.4 | -33.2
C=CCS/C(N)=N\N=C\c1c(O)ccc2ccccc12 | x | 15.7 | 9.1 | -8.1 | -8.8 | -19.5
CN(C)CC(=O)c1ccc(-c2ccccc2)cc1 | 0.0 | 32.7 | -10.7 | -14.8 | 44.0* | 6.1
COc1c(S(=O)(=O)NCCCN2CCOCC2)ccc(Cl)c1Cl | x | 4.8 | 86.2* | -9.8 | -3.0 | -22.1
CCN(CC)CC(=O)Nc1cccc(S(=O)(=O)N2CCCC2)c1 | x | -10.0 | -6.9 | 2.7 | 0.3 | -10.9
CSc1cccc(NC(=O)CN(C)S(=O)(=O)c2ccccc2)c1 | 0.0 | -17.9 | -2.8 | -9.4 | -24.6 | 72.1*
Cn1c(N)c(C(=O)Nc2ccc3ccccc3c2)sc1=S | -9.0 | 66.0* | 2.6 | 43.7 | -32.2 | 44.5
